# Assay outcomes as filed in PubChem BioAssay.
# A selection: hits, their analogues and other compounds. The true share with any hit is near 3.2%.
# PAX8 inh HTS: inhibitors of PAX8-driven TPO luciferase reporter, primary screen, RMG-I cells, single concentration | SteadyGlo, 24 h | inhibition, % at 12.6 µM | actives 1.2% (n = 360,000) | AID 652154, 2013;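 active = mean replicate inhibition at least 60% with every replicate also reaching 60%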;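 note: luciferase light reporting Pax8 driven TPO promoter activity; plate controls were median of neutral control wells for no effect and mitoxantrone controls for full effect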
# LGR2 inh: inhibitors of bursicon-induced LGR2 CRE-luciferase signal, primary screen, cell-based, HEK293, CRE-luciferase reporter, bursicon stimulation; Drosophila bursicon receptor LGR2 (rickets); bursicon-stimulated, 4 h; inhibition, % at 9.99 µM; actives 0.35% (n = 380,000); AID 720647, 2013;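 active = drop in luminescence signal, shown as inhibition above about 50% in the replicate tests, limit read from the data, passing the limit was not always enough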;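 note: agonist challenge used bursicon conditioned medium at about half maximal strength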
# TROY NFkB inh: inhibitors of TROY-driven NF-kB signaling, primary screen, Q293 LMP1-TROYcd cells, NF-kB luciferase, uHTS. AID 1347056, 2019. actives 0.98% (n = 360,000). Q293 LMP1-TROYcd NF-kB luciferase reporter, 4 h. inhibition, % at 10 µM;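 active = compounds whose plate-normalised and pattern-corrected inhibition of the luciferase reporter signal at the single screening dose is 50% or more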
# EWS-Fli inh: EWS/Fli-driven NR0B1 reporter inhibitors, primary screen, A673 cells, NR0B1 luciferase, luminescence, MLPCN library. inhibition, % at 12.6 µM. viability-normalised. actives 0.67% (n = 350,000). AID 651661, 2012;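 active = mean inhibition of at least 50% after viability correction, with every replicate also passing that limit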;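 note: firefly luciferase signal divided by Alamar Blue viability fluorescence both relative to DMSO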
# TWEAK Fn14 block: inhibitors of TWEAK-Fn14 signaling, primary screen, luciferase reporter cells, uHTS. actives 2% (n = 360,000). inhibition, % at 10 µM. TWEAK-stimulated Fn14 reporter cells, luciferase luminescence, 8 h; in the data active = inhibition above about 50%
# EBV LMP1 NFkB: EBV LMP1-driven NF-kappaB luciferase reporter inhibitors, primary screen, cell-based, luminescence, single point; LMP1-induced NF-kappaB luciferase reporter cells; inhibition, % at 12.5 µM; actives 0.69% (n = 350,000); AID 504558, 2011; in the data active = inhibition above about 41%;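 note: 0% = neutral control wells and 100% = reference inhibitor control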
# The depositor's hits bear a star; ? = inconclusive; · = not tested or not shown; ! = not confirmed by another sample.
SMILES,PAX8 inh HTS,LGR2 inh,TROY NFkB inh,EWS-Fli inh,TWEAK Fn14 block,EBV LMP1 NFkB
O=C1[C@H](Oc2ccccc2)[C@@H](c2ccccc2)N1c1ccncc1,21.7,65.9*,56.4*,7.3,65.0*,11.2
Cc1cc(C(=O)CSc2nc3ccccc3c(=O)[nH]2)c(C)n1CC1CCCO1 (configuration not stated),-97.0,-27.2,42.4,-51.9,60.4*,-9.7
O=C(NCC[C@@H]1CC[C@H](NS(=O)(=O)c2cccc(F)c2)[C@@H](CO)O1)C1CCCCC1,0.8,-13.4,·,-2.3,·,·
Cc1cc(-c2ccc(F)cc2)n2ncc(-c3ccccc3)c2n1,-178.8,26.6,78.7*,-53.1,86.5*,·
O=S(=O)(CCSc1nc2ccccc2s1)c1nc2ccccc2s1,104.2*,·,69.3*,·,82.5*,5.5
O=C(C[C@H]1C[C@H]2c3cc(NS(=O)(=O)c4ccc(F)cc4)ccc3O[C@H]2[C@H](CO)O1)NCc1ccc(-c2ccccc2)cc1,83.8*,29.5,·,30.8,·,·
COC(=O)c1ccc(-c2nc3ccccc3[nH]2)cc1,-72.2,13.9,-4.1,·,55.6*,12.6
CCN1C(=O)/C(=C/C=C2/SCCN2C)SC1=S,·,·,29.0,·,67.8*,9.0
CN1c2ccc(-c3ccccc3)cc2[C@@H]2[C@@H](CCN2C(=O)Cc2ccccc2)[C@@H]1CO,35.3,7.6,·,11.9,·,·
CN1C(=O)c2cc(NC(=O)NC3CCCC3)ccc2OC[C@@H]2O[C@H](CC(=O)NCC3CC3)CC[C@H]21,-8.5,13.4,·,4.1,·,·
O=C(O)c1ccc(-n2cncn2)c([N+](=O)[O-])c1,-3.2,9.7,-2.9,0.6,8.1,49.3*
Brc1cccc(-c2cnco2)c1,13.5,-4.7,0.7,-4.1,7.5,56.2*
COC(=O)CSc1ncccc1-c1nc2ccccc2[nH]1,·,·,-25.0,·,-11.2,-5.5
O=C(Nc1cccc2c1CCCC2)c1cc([N+](=O)[O-])ccc1Cl,·,·,-11.9,·,51.0*,54.1*
O=C(O)CCCNC(=O)C(c1ccccc1)c1ccccc1,163.5*!,-9.2,2.5,1.3,-3.6,-0.7
Cn1c(C=O)c(C#CC(C)(C)O)c2ccccc21,74.3*,-0.6,4.3,2.4,9.4,0.3
CN1CCN(C(=O)C[C@H]2CC[C@H]3[C@@H](COC[C@H](O)CN3CC3CC3)O2)CC1,-30.9,0.4,·,1.0,·,·
NC(=S)NN=C1c2cc(Cl)ccc2-c2c1cc(Cl)cc2[N+](=O)[O-],·,·,47.0,·,101.1*,7.7
CCOC(=O)c1cnn(-c2ccccc2)c1NC(=O)CN1CCOCC1,9.1,3.2,-6.7,2.3,-9.2,63.3*
FC(F)(F)c1cccc(Nc2cc(-c3ccccc3)nc3ncnn23)c1,1.5,-2.3,-7.8,29.2,-4.0,3.7
Cc1cccc(S(=O)(=O)N2C[C@@H]3N[C@H](C2)C3c2ccc(-c3cccnc3)cc2)c1 (some centres not stated),15.9,6.3,·,-2.6,·,·
O=C(NC[C@@H]1[C@H](c2ccccc2)[C@@H](CO)N1CC1CCCC1)c1cccnc1,4.7,13.0,·,3.7,·,·
O=C1CC(c2ccccc2)CC(O)=C1C=NCc1ccncc1 (configuration not stated),-5.4,-2.2,-3.1,0.3,11.1,7.9
Cc1ccc(NC(=O)C2=C(c3ccccc3)S(=O)(=O)CCS2(=O)=O)cc1,115.9*,37.6,73.5*,64.6*,87.7*,93.5*
O=C(Cc1ccc(Cl)cc1)Nc1nc2ccccc2[nH]1,·,·,-55.3,·,4.9,-5.0
SMILES,PAX8 inh HTS,LGR2 inh,TROY NFkB inh,EWS-Fli inh,TWEAK Fn14 block,EBV LMP1 NFkB
CCCCN1C(=O)c2ccc(C(=O)Nc3ccc(C)c(S(=O)(=O)N(C)C)c3)cc2C1=O,·,?,54.7*,·,91.0*,10.8
CCOC(=O)C1=C(c2ccccc2)NC(SCC(=O)Nc2ccc(C)cc2)=C(C#N)C1c1ccco1 (configuration not stated),·,5.3,20.6,1.8,25.2,4.8
COC(=O)C1=C(C)NC2=C(C(=O)c3ccccc32)C1c1cccc(OC)c1 (configuration not stated),-2.4,·,-2.8,-1.1,15.9,9.5
CN(c1ccc(OCC(=O)Nc2nc3ccccc3s2)cc1)S(=O)(=O)c1ccccc1,-1.6,-14.0,51.4*,-11.4,40.6,0.8
CC1C=CC(C)C(C(=O)c2ccccc2)C1C(=O)c1ccccc1 (configuration not stated),-5.8,·,-12.6,12.2,-2.1,0.8
COC(=O)C[C@@H]1C[C@@H]2c3cc(NC(=O)Nc4ccc(F)cc4)ccc3O[C@@H]2[C@H](CO)O1,-3.8,2.0,·,-0.7,·,·
Cc1ccc(S(=O)(=O)Nc2ccc3c(c2)C(=O)N([C@@H](C)CO)C[C@@H](C)[C@@H](CN(C)C(=O)NC2CCCCC2)OCCCC[C@@H](C)O3)cc1,-1.9,25.7,·,-6.8,·,·
COc1ccccc1NC(=O)C(=O)N/N=C(\C)CC(=O)Nc1ccccc1C(F)(F)F,-9.1,10.7,-11.9,-13.2,2.2,47.0*
Cc1ccc(-c2nc(NC(=O)CSc3nnc4scc(-c5ccccc5)n34)ns2)cc1,28.4,6.2,52.2*,1.8,47.6,-3.6
C=CCN(c1ccccc1)S(=O)(=O)c1cccc(C(=O)Nc2nc3ccccc3[nH]2)c1,10.4,-0.4,15.4,·,53.8*,-4.6
COc1ccc([Si](C)(C)[C@H]2[C@H](CCO)O[C@@]3(C(=O)N(Cc4cccc(NC(=O)[C@H](C)O)c4)c4ccccc43)[C@@H]2C)cc1,86.4*,·,·,16.9,·,·
O=C(Nc1ccccc1)Nc1ccccn1,·,·,-55.0,·,-20.0,-16.8
COC(=O)C1=C(C)Nc2c(c(=O)n(C)c(=O)n2C)C1c1cccc(O)c1 (configuration not stated),-5.2,-12.0,-7.5,5.6,-11.1,-15.4
c1ccc(Nc2ccnc(Nc3ccccc3)n2)cc1,-80.6,-33.2,19.9,-90.6,55.5*,-23.5
CO[C@@H]1CN(C)C(=O)c2cc(NC(=O)Nc3ccccc3)ccc2OC[C@H](C)N(C(=O)CC2CC2)C[C@H]1C,4.7,-3.5,·,-11.5,·,·
CC(=O)Nc1ccc(C(=S)NCC2(N(C)C)CCCCC2)cc1,-16.7,-9.0,7.8,-11.1,-5.3,-8.1
CCC(=O)OCCNc1cc(Sc2nc3ccccc3s2)c2nonc2c1[N+](=O)[O-],·,33.5,8.9,·,17.7,33.6
Cc1ccc(C(=O)NCCn2cc(SCC(=O)Nc3cc(C)on3)c3ccccc32)cc1,-92.3,2.5,73.0*,-23.1,83.8*,-17.9
O=C(C[C@H]1CC[C@@H](NC(=O)c2ccncc2)[C@@H](CO)O1)NCC1CCCCC1,-2.4,-1.8,·,1.9,·,·
COc1ccc(Nc2ncnc3sc(-c4ccccc4)cc23)cc1OC,2.5,0.3,0.7,·,51.3*,14.6
CCCC(=O)Nc1ccc2c(c1)C(=O)N(C)C[C@H](OC)[C@@H](C)CN(CCc1ccccc1)[C@H](C)CO2,·,-0.7,·,7.1,·,·
CCOc1cc(/C=C2\C(=O)ON=C2C)ccc1OCc1ccccc1,-18.0,-7.4,-16.7,·,60.6*,5.7
C[C@@H]1CN([C@H](C)CO)C(=O)c2cc(NS(=O)(=O)c3ccccc3)ccc2O[C@@H](C)CCCCO[C@@H]1CN(C)CC1CCCCC1,88.5*,-10.8,·,9.7,·,·
